Experimental data: PubChem BioAssay (NCI)
About 79,000 compounds went through this panel and 15% of them were active in at least one assay; those are over-represented in the sample as a whole. Unmarked numbers belong to inactive results. Calls of active or inactive are those of the source. Cut-off read from the data, not from the text of the source: active = growth inhibition above about 70%; inactive = the rest.

How the values were obtained:
[1] = NCI Yeast Anticancer Drug Screen. Data for the rad50 strain (AID 155);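 note: 0% = growth of vehicle-only cultures of the same strain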; conditions: S. cerevisiae rad50 strain growth inhibition, active compounds read high
Procedure, shortened: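 Readout: growth inhibition relative to vehicle-treated cultures. Compound exposure was carried out in a genetically defined yeast strain deficient in DNA damage repair.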

[2] = NCI Yeast Anticancer Drug Screen. Data for the mec2-1 strain (AID 157); conditions: S. cerevisiae mec2-1 strain, active compounds read high
Procedure, shortened: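 Each compound was tested on mec2-1 yeast, a strain altered in DNA damage repair or cell cycle control. Growth inhibition is reported relative to vehicle.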

[3] = NCI Yeast Anticancer Drug Screen. Data for the sgs1 mgt1 strain (AID 161);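 note: 0% = growth of cultures given vehicle only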; conditions: S. cerevisiae sgs1 mgt1 strain, active compounds read high
Procedure, shortened: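 Test agents were incubated with a DNA-repair-mutant yeast strain. Growth was then read and compared against vehicle-treated controls.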

[4] = NCI Yeast Anticancer Drug Screen. Data for the cln2 rad14 strain (AID 165);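 note: 0% = growth equal to vehicle treated cultures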; conditions: S. cerevisiae cln2 rad14 strain, active compounds read high
Procedure, shortened: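 Test compounds were added to cln2 rad14 yeast cultures; inhibition of growth was then determined by comparison with vehicle treatment.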

[5] = NCI Yeast Anticancer Drug Screen. Data for the bub3 strain (AID 167); conditions: S. cerevisiae bub3 mutant strain, active compounds read high
Procedure, shortened: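 Readout: yeast growth inhibition, expressed relative to vehicle-only wells. The test organism is a mutant strain from a panel with lesions in DNA repair or checkpoint genes.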

[6] = NCI Yeast Anticancer Drug Screen. Data for the mlh1 rad18 strain (AID 175); conditions: S. cerevisiae mlh1 rad18 strain growth inhibition, active compounds read high
Procedure, shortened: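 Inhibition values reflect reduced growth of mutant yeast versus vehicle-treated controls following compound exposure; the mutations affect DNA damage repair.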

[7] = at 5.0 µM (retest, dose inferred, filed as 0.5)
[8] = at 50.0 µM (retest, dose inferred, filed as 5.0)

| Compound | growth inhibition [1, 7] | growth inhibition [1, 8] | growth inhibition ([1]; at 50.0 µM) | growth inhibition [2, 7] | growth inhibition [2, 8] | growth inhibition ([2]; at 50.0 µM) | growth inhibition [3, 7] | growth inhibition [3, 8] | growth inhibition ([3]; at 50.0 µM) | growth inhibition [4, 7] | growth inhibition [4, 8] | growth inhibition ([4]; at 50.0 µM) | growth inhibition [5, 7] | growth inhibition [5, 8] | growth inhibition ([5]; at 50.0 µM) | growth inhibition [6, 7] | growth inhibition [6, 8] | growth inhibition ([6]; at 50.0 µM) |
| --- | --- | --- | --- | --- | --- | --- | --- | --- | --- | --- | --- | --- | --- | --- | --- | --- | --- | --- |
| CCN(CC)CCNc1nc(N)c2nc(-c3ccccc3)c(-c3ccccc3)nc2n1 | -4% | 51% | 95.3% (active) | -3% | 22% | 15.5% | -4% | 36% | 90.5% (active) | -1% | 5% | 27.6% | -22% | 36% | 61.7% | -5% | 56% | 85.8% (active) |
| c1ccc(NCCSc2nc3ccccc3s2)cc1 | 6% | 44% | 42.3% | 9% | 22% | 27.4% | 2% | 80% (active) | 26% | -21% | 43% | 8.55% | 24% | 70% (active) | 81.6% (active) | 8% | 77% (active) | 77.7% (active) |
| CCOC(=O)C(CO)c1nc2c([nH]c1=O)c(=O)n(C)c(=O)n2C (configuration not stated) | 5% | 18% | 29.9% | 14% | 17% | 43.5% | 33% | 60% | 50.5% | -4% | 5% | -2.95% | 6% | 39% | 52.9% | 17% | 18% | 83.5% (active) |
| CCCCCCCCCCCCCC(=O)N1CCOCC1 | 0% | 99% (active) | 97.8% (active) | -3% | 100% (active) | 99.7% (active) | -3% | 99% (active) | 98% (active) | -1% | 99% (active) | 96.5% (active) | 4% | 99% (active) | 99.6% (active) | 7% | 99% (active) | 99.3% (active) |
| O=c1c(S(=O)(=O)Oc2ccccc2)coc2cc(F)ccc12 | 99% (active) | 100% (active) | 81.7% (active) | 99% (active) | 100% (active) | 86.7% (active) | 99% (active) | 100% (active) | 90.2% (active) | 99% (active) | 100% (active) | 91.5% (active) | 99% (active) | 100% (active) | 91% (active) | 99% (active) | 100% (active) | 93.1% (active) |
| NC(=O)/C(=N\NC(=O)c1cc2ccccc2cc1O)C1C(=O)N(c2ccccc2)N=C1N (configuration not stated) | 15% | 15% | 71.5% (active) | 6% | 6% | 43.4% | 7% | 7% | 20.7% | 16% | 16% | 11.7% | 2% | 2% | 50.1% | 25% | 25% | 67.4% |
| O=C1CCCCCC1Cc1cc(O)c(CC2CCCCCC2=O)cc1O (configuration not stated) | 10% | 54% | 91.8% (active) | 8% | 34% | 80.2% (active) | 12% | 82% (active) | 86.5% (active) | -6% | 32% | 11.2% | -3% | 33% | 64.2% | 8% | 88% (active) | 35.2% |
| O=S(=O)(Cl)c1ccc(Br)cc1 | 45% | 99% (active) | 37.3% | 68% | 100% (active) | -4.55% | 72% (active) | 99% (active) | 0.15% | 21% | 100% (active) | -76.1% | 84% (active) | 99% (active) | 9.25% | 28% | 99% (active) | 0.55% |
| O=C(NNS(=O)(=O)c1ccccc1)Nc1ccccc1 | -21% | -15% | -13.4% | 17% | -11% | 5.85% | -3% | 6% | 7.45% | -1% | 4% | 3.8% | 2% | 1% | 7.2% | 4% | 15% | -5.3% |
| O=c1[nH]c2c([N+](=O)[O-])cc(Cl)cc2nc1/C=C(\O)c1ccccc1 | 17% | 81% (active) | 49.6% | -3% | 65% | 4.65% | 7% | 63% | 66.8% | 4% | 59% | 45.4% | 16% | 77% (active) | -2.5% | -9% | 80% (active) | 83.9% (active) |
| CN(C)CCCNc1ccc(O)c2sc3ccccc3c(=O)c12 | 4% | 14% | 69.7% | -5% | 33% | 34.6% | -5% | 20% | 63.6% | -3% | -11% | 15.6% | 5% | 25% | 24.4% | 0% | 23% | 72% (active) |
| Cc1ccc(S(=O)(=O)NC(=O)CC2CCCCC2)cc1 | 14% | 89% (active) | 91.2% (active) | 9% | 93% (active) | 76.5% (active) | -9% | 94% (active) | 79.1% (active) | -4% | 91% (active) | 76.7% (active) | 17% | 94% (active) | 79% (active) | 22% | 96% (active) | 91.5% (active) |
| N#[N+]c1ccc2c(S(=O)(=O)Oc3ccc(C(=O)c4ccccc4)c(OS(=O)(=O)c4cccc5c([O-])c([N+]#N)ccc45)c3)cccc2c1[O-] | -10% | 46% | 82.5% (active) | -7% | 33% | 85.3% (active) | 1% | 59% | 77.2% (active) | 36% | 45% | 84% (active) | -3% | 31% | 77.1% (active) | -13% | 4% | 72.7% (active) |
| CCCCn1cnc2c(SCc3ccc(F)cc3)nc(N)nc21 | -1% | 48% | 46.3% | 1% | 59% | 46.6% | -3% | 16% | 39.1% | -15% | 49% | 44.8% | 0% | 45% | 90.1% (active) | 0% | 30% | 66.9% |
| CC1N=C(Cc2ccccc2)SC1C (configuration not stated) | -2% | 81% (active) | 74.5% (active) | -5% | 85% (active) | 86.1% (active) | 0% | 87% (active) | 86.8% (active) | -9% | 85% (active) | 88% (active) | 0% | 83% (active) | 88.3% (active) | -1% | 84% (active) | 85.8% (active) |
| COc1ccc(C(=O)Cc2nc3nnc(NC(=O)Nc4ccc(Cl)cc4)n3nc2CC(=O)c2ccc(OC)cc2)cc1 | 2% | 96% (active) | 93.1% (active) | 7% | 98% (active) | 94.9% (active) | 1% | 98% (active) | 94.8% (active) | -1% | 97% (active) | 93.5% (active) | 7% | 98% (active) | 96.2% (active) | 4% | 97% (active) | 95.1% (active) |
| CCCCc1c2c(nc3c1CCc1cc4cc5c(nc4nc1-3)-c1nc3c(c(CCCC)c1CC5)CCC/C3=N/OC)/C(=N\OC)CCC2 | 0% | 76% (active) | 94.2% (active) | 2% | 94% (active) | 96% (active) | -4% | 90% (active) | 95.8% (active) | -22% | 93% (active) | 95.3% (active) | -5% | 90% (active) | 95.9% (active) | -11% | 93% (active) | 95.7% (active) |
| C=Cc1ccc(B2NCCO2)cc1 | -2% | 99% (active) | 99.7% (active) | 7% | 97% (active) | 99.5% (active) | -8% | 99% (active) | 99.6% (active) | 0% | 74% (active) | 92.5% (active) | 8% | 59% | 99.5% (active) | 10% | 99% (active) | 99.2% (active) |
| O=C(CC1(O)C(=O)Nc2c(Cl)cc(Cl)cc21)c1ccc(Br)cc1 (configuration not stated) | 3% | 3% | 93.1% (active) | -9% | -9% | 92% (active) | -23% | -23% | 92% (active) | -8% | -8% | 91.8% (active) | 7% | 7% | 94.3% (active) | -1% | -1% | 92.7% (active) |
